High-throughput results (PubChem)
CYP2C19 activ: human CYP2C19 activators, primary screen, biochemical, luminescence. Cytochrome P450 2C19 (Homo sapiens), P33261. recombinant CYP2C19, luciferin-H EGE luminescence; active compounds read high; 0 = fully inhibited enzyme, 1 = untreated enzyme. activation factor at 5 µM. 96,000 tested, under 10 active;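 active means activation factor of at least 2 at 5 µM in the primary screen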;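 further: 0 = wells with 2.5 mM tranylcypromine and 1 = vehicle-only wells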
sEH inhibitor: soluble epoxide hydrolase inhibitors, primary screen, biochemical, human sEH | Bifunctional epoxide hydrolase 2 (Homo sapiens), P34913 | inhibition, % at 2 µM | 91,000 tested, 0.34% active | AID 707, 2007 | recombinant human sEH enzymatic activity assay; in the data active means inhibition above about 80%
CYP2C19 inhib: blockers of cytochrome P450 2C19 activity – biochemical, luminescence, ADME assay, primary screen; P33261; CYP2C19 Supersomes, luciferin-H EGE luminescence, 30 min; inhibition, % at 5 µM; 96,000 tested, 21% active; AID 778, 2007;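 active means CYP2C19 inhibition above a set limit at 5 µM in the primary screen, cut at about 50% in these data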;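 further: plate controls were negative control wells for no effect and 2.5 mM tranylcypromine positive control for full effect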
CYP2C9 act: human CYP2C9 activators, primary screen, biochemical, luminescence | Cytochrome P450 2C9 (Homo sapiens), P11712 | recombinant CYP2C9, luciferin-H conversion; active compounds read high; factor 1 = untreated enzyme, 0 = blocked | activation factor at 5 µM | 96,000 tested, 1.4% active;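 active means activation factor of 2 or more for CYP2C9 at a 5 µM dose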;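 further: 0 = sulfaphenazole-blocked wells and 1 = vehicle-only wells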
Target sequence (P11712 whole entry, looked up): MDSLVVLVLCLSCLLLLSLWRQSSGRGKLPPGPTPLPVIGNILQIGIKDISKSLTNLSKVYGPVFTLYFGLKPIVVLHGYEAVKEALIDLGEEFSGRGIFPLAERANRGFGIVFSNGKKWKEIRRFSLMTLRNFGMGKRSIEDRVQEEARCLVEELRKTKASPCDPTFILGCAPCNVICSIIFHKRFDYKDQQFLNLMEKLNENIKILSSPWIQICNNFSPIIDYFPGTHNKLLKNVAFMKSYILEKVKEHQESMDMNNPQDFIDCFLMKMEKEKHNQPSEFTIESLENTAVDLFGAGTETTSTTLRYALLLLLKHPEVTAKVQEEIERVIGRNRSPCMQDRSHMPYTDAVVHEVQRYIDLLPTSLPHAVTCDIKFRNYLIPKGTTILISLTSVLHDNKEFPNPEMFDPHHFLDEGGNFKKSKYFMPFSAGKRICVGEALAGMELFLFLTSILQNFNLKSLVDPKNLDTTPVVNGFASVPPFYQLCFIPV
CYP2C9 inhib: blockers of cytochrome P450 2C9 activity – biochemical, luminescence, ADME assay, primary screen; P11712; CYP2C9 Supersomes, luciferin-H conversion; inhibition, % at 5 µM; 96,000 tested, 20% active;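 active means blocking of liver enzyme CYP2C9 beyond about 50% at 5 µM, limit read from the data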
sEH act: soluble epoxide hydrolase activators, primary screen, biochemical, human sEH. Bifunctional epoxide hydrolase 2 (Homo sapiens), P34913. purified human sEH enzymatic activity, activator screen. activation, % at 2 µM. 91,000 tested, 0.04% active. AID 717, 2007; in the data active means activation above about 37%
Starred values were filed as active, the others as inactive; . = not tested or not shown. This is a sample that favours compounds with a hit; in the whole collection about 27% have one here.

SMILES | CYP2C19 activ | sEH inhibitor | CYP2C19 inhib | CYP2C9 act | CYP2C9 inhib | sEH act
O=C(NC(=S)Nc1cc(C(F)(F)F)ccc1Cl)c1ccccc1 | 0.6 | -19 | 39 | 1.6 | -56 | 17
C/C(CC(O)c1ccc2ccccc2n1)=N/O (stereo not drawn) | 1 | 4 | 1 | 0.9 | 8 | -1
Cc1ccc(Nc2nc(N)nc(CN3CCN(C)CC3)n2)cc1C | 1.2 | 12 | -17 | 1.1 | -11 | -9
COc1ccc(NC(=O)Cc2ccc(Cl)cc2)cc1NC(=O)c1ccco1 | 0.3 | -9 | 74* | 0.4 | 65* | 9
O=C(O/N=C1/CCSc2ccccc21)c1ccccc1 | 0.8 | -9 | 18 | 0.9 | 10 | 12
CCOC(=O)N1CCC(NS(=O)(=O)c2cc(Br)cnc2N)CC1 | 0.6 | . | 36 | 0.2 | 79* | .
COc1cc(CNCCc2c[nH]c3ccccc23)ccc1OCc1ccc(F)cc1 | 0.4 | -2 | 63* | 0.5 | 47 | 5
CCNC(=O)c1ccccc1NC(=O)c1cccc(S(=O)(=O)N2CCC(C)CC2)c1 | 0.4 | 11 | 59* | 0.3 | 68* | -8
CCC(C)Sc1nc2c(c(=O)[nH]c(=O)n2C)n1Cc1ccccc1Cl (stereo not drawn) | 1 | . | 2 | 1 | 4 | .
CCCCn1c(SCc2nnc(-c3ccccc3)o2)nc2c1c(=O)n(C)c(=O)n2C | 0.4 | 9 | 64* | 0.2 | 77* | -10
CCC(C)(C)NC(=O)CN(C(=O)CCC(=O)Nc1cc(C)ccn1)c1ccc2c(c1)OCO2 | 0.4 | -6 | 58* | 0.5 | 50* | 3
CCC(=O)N1CCc2cc(Br)cc(S(=O)(=O)NCC3CCCN3CC)c21 (stereo not drawn) | 1 | . | -4 | 1 | -5 | .
O=[N+]([O-])c1cc([N+](=O)[O-])c(N2CCOCC2)cc1NCc1ccccc1 | 0.7 | -7 | 29 | 0.1 | 86* | 5
O=C(c1ccc(CSCc2ccccc2F)o1)N1CCN(c2ccc(N3CCOCC3)nn2)CC1 | 0.4 | . | 60* | 0.5 | 50* | .
COCCn1c(SCC(=O)NC(=O)NC(C)(C)C)nc2ccccc21 | 0.4 | -2 | 57* | 0.7 | 27 | 2
CC(=O)C1=C(O)C(=O)N(Cc2cccnc2)C1c1ccc(Cl)cc1Cl (stereo not drawn) | . | 14 | . | . | . | -9
Cc1ccc(-c2nc(CS(=O)(=O)CC(=O)N3CCc4ccccc4C3)c(C)o2)cc1 | 0.7 | . | 30 | 0.3 | 72* | .
COc1ccccc1N(CN1CCCC1=O)C(=O)COc1ccccc1 | 0.9 | . | 8 | 0.9 | 7 | .
COc1cc(C(=O)COC(=O)CNC(=O)C2CCCCC2)cc(OC)c1OC | 0.7 | -1 | 26 | 0.9 | 12 | 3
CCN(CC)CCCN(Cc1cc2ccc(C)c(C)c2[nH]c1=O)C(=O)NC1CCCCC1 | 1.1 | 0 | -5 | 1 | -2 | -1
O=C(O)CCSc1nc2ccccc2n1CCOc1ccccc1 | 1 | . | -4 | 0.8 | 17 | .
COC(=O)c1cc2n(n1)CCN(Cc1ccc(F)cc1)C2=O | 0.6 | 13 | 44 | 1.1 | -8 | -12
CCCc1cc(C(=O)N(C2CCCCC2)C2CCCCC2)no1 | 0.4 | 2 | 64* | 0.2 | 81* | 0
CN(C)c1ccc(C2N(c3ccc(F)cc3)C(=O)C3CCCN32)cc1 (stereo not drawn) | 0.6 | 3 | 36 | 0.7 | 30 | 1
Cc1ccc(C(=O)NCCSc2ccc(Cl)cc2)cc1[N+](=O)[O-] | . | 54 | . | . | . | -55
SMILES | CYP2C19 activ | sEH inhibitor | CYP2C19 inhib | CYP2C9 act | CYP2C9 inhib | sEH act
COc1ccc(C(=O)c2oc3ccccc3c2NC(C)=O)cc1 | 0.6 | -8 | 37 | 0.5 | 48 | 12
O=C1/C(=C\c2cccs2)N=C(c2cccs2)N1Nc1ccccc1 | 0.7 | -4 | 34 | 0.4 | 58* | 6
N#Cc1c(N)c(C(=O)c2ccccc2)n2c1CCC2 | 0.5 | -12 | 51* | 1.1 | -15 | 9
Cc1ccccc1C(=O)NCc1ccncc1 | 0.9 | 0 | 10 | 0.7 | 28 | -2
O=C(NCCOCCOCCNC(=O)c1cccnc1)c1cccnc1 | 0.9 | . | 11 | 1 | 0 | .
COc1cc(NC(=O)C2CCCN(c3ncccn3)C2)cc(OC)c1 (stereo not drawn) | . | -1 | . | . | . | 0
